High-throughput results as filed in PubChem BioAssay.
The list is not random: actives were taken first. Their share in the collection is about 2.4%.
M1 PAM: potentiates human M1 receptor response to acetylcholine | P11229 | CHO-K1 hM1, Fluo-8 calcium fluorescence, ACh EC20; 0% = ACh EC20, 100% = maximal ACh | activation, % at 3 µM | 360,000 compounds, 0.088% hits | AID 588819; in the data active means activation above about 19%, passing the limit was not always enough
Target sequence (P11229 whole entry, looked up): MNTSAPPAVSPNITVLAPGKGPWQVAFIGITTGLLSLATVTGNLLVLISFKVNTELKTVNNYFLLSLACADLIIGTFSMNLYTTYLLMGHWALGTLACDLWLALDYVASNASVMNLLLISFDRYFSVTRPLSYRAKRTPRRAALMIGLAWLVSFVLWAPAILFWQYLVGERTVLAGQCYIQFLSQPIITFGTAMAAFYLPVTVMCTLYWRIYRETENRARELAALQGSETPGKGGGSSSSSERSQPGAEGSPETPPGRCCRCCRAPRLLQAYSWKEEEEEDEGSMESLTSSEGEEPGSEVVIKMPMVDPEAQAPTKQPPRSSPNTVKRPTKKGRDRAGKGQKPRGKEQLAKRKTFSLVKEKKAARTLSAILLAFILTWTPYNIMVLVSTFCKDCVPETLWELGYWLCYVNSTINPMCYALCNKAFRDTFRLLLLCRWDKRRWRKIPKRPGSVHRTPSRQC
M1 antag: human CHRM1 antagonism; P11229; CHO-K1 hM1, Fluo-8 calcium fluorescence, ACh EC80 antagonist; inhibition, % at 3 µM; 360,000 compounds, 1.3% hits; AID 588852;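 active means percent inhibition above its own plate's cutoff, namely the mean of that plate's compound wells plus 3 SD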;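 further: peak over basal fluorescence ratio during 140 s after agonist addition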
CHO-K1 Ca PAM: M1 PAM counterscreen hit in parental CHO-K1 cells | ATP EC20, Fluo-8 calcium fluorescence; 0% at ATP EC20, 100% at ATP max | activation, % at 3 µM | 360,000 compounds, 0.02% hits;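 active means activation above the run cutoff, the mean activation of all test compounds plus 3 SD, cut at about 40% in these data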;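 further: peak over basal fluorescence ratio in a 140 s read after ATP addition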
CHRM1 agonist: activates human CHRM1 receptor | activation, % at 3 µM | 360,000 compounds, 0.33% hits | P11229 | CHO-K1 hM1, Fluo-8 calcium fluorescence, agonist mode; 0% DMSO, 100% acetylcholine EC100;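 active means activation above the run's mean compound activation plus 3 SD, cut at about 16% in these data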;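 further: peak over basal fluorescence ratio within a 140 s kinetic read after compound addition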
CHO-K1 Ca ag: nonselective activator or artifact in parental CHO-K1 cells; Fluo-8 calcium fluorescence; scaled to maximal ATP response, vehicle zero; activation, % at 3 µM; 360,000 compounds, 0.48% hits; AID 602248; in the data active means activation above about 15%;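 further: untransfected CHO-K1 host cells lacking M1 receptor as counterscreen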
CHO-K1 Ca antag: M1 antagonist counterscreen hit in parental CHO-K1 cells. ATP-induced calcium, Fluo-8 fluorescence. inhibition, % at 3 µM. 360,000 compounds, 0.6% hits. AID 602250;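 active means inhibition above a per-plate cutoff, the plate's mean sample inhibition plus 3 SD, cut at about 24% in these data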
Each line names hits and unclear results; the compound was inactive in the other large screens.

CCN(CC)CC(=O)N1c2ccccc2Sc2ccc(Cl)cc21	M1 antag 99
CN(Cc1ccc(OC(F)F)cc1)C(=O)c1cccc(S(=O)(=O)N2CCN(c3ccccc3)CC2)c1	M1 antag 46.4
C(=C\c1ccccc1)/CN1CCN(C(c2cc3ccccc3o2)c2nnnn2-c2ccc3c(c2)OCCO3)CC1 (stereo not drawn)	M1 antag 76
COc1ccc(NC(=O)CCN2CCN(S(=O)(=O)c3ccc(C(C)C)cc3)CC2)cc1	CHO-K1 Ca ag 18
CC(C)c1ccc2oc(-c3cc(N)ccc3O)nc2c1	CHO-K1 Ca antag 24.0
CCN(CC)S(=O)(=O)c1cccc(NC(=O)COC(=O)c2cc(=O)c3ccccc3o2)c1	none
O=C(NC1CCCCC1)c1cc2ccccc2cc1O	M1 PAM 24
CCCCOC(=O)Nc1ccc(C(=O)OCCC)cc1	CHO-K1 Ca antag 24
CC(=O)c1ccc(NC(=O)c2ccc(S(=O)(=O)N3CCCC3)cc2)cc1	none
CS(=O)(=O)N(CC(=O)NCc1ccncc1)c1ccc(F)c(Cl)c1	none
Fc1ccc(-n2c(=S)[nH]c3cccnc32)cc1	none
C[C@@H](OC(=O)c1[nH]cnc1C(=O)NCc1ccc(CNC(=O)OC(C)(C)C)cc1)c1ccccc1	none
COc1ccc(CCNC(=O)C2CCC(=O)N(CCc3ccc(OC)cc3)C2)cc1 (stereo not drawn)	none
Cn1c(SCc2ccccc2)nnc1-c1ccc(O)cc1	none
O=C(CSc1nnc(-c2cccs2)n1-c1ccccc1)N1CCOCC1	CHO-K1 Ca antag 35.4
O=C(CN(CC1CCCO1)C(=O)CNS(=O)(=O)c1ccc(F)cc1)NC1CCCC1 (stereo not drawn)	none
CCc1nc2ccc(C(=O)N3CCN(c4ccccc4)CC3)cn2c1N(C)CCCc1ccccc1	none
Cc1ccc(/C=N/NC(=O)c2nnn(-c3nonc3N)c2C(C)C)o1	CHO-K1 Ca antag 28
O=C(c1ccc(COc2ccc(Br)cc2)o1)N1N=C(C(F)F)CC1(O)C(F)F (stereo not drawn)	M1 antag 33
COCC1CCN(C(=O)c2cc(COc3cc(C)c(Cl)c(C)c3)on2)C1 (stereo not drawn)	none
O=C(c1ccccc1)c1sc(N2CCCCCC2)nc1-c1ccccc1	none
CC(C)CC1C(=O)N(Cc2cn(CC3CCCCC3)nn2)CCS(=O)(=O)N1Cc1ccc(-c2ccncc2)cc1 (stereo not drawn)	CHRM1 agonist 19
Cc1cccc(C(=O)NNC(=S)NC(=O)c2ccccc2)c1	CHRM1 agonist 97.0, CHO-K1 Ca ag 100.5, CHO-K1 Ca antag 34.9
O=C(NCC1COc2ccccc2O1)C1CCCN(S(=O)(=O)c2cccc3nsnc23)C1 (stereo not drawn)	none
CCCCNC(=O)C1(C)CCC(=O)N1c1cc(C(C)(C)C)nn1C (stereo not drawn)	CHO-K1 Ca antag 32
CC(C)(C)C(=O)OCc1ccc(C2=CC(=O)CC(C)(C)C2=O)cc1	none
CC1CN(Cc2nc3c(c(=O)n(C)c(=O)n3C)n2CCN2CCOCC2)CC(C)O1 (stereo not drawn)	none
COc1ccc(CCN2CC(C(=O)N3CCSCC3)CCC2=O)cc1 (stereo not drawn)	none
CNc1snc(C)c1C(=O)OCC(=O)c1ccc(Cl)cc1	M1 antag 35
COCCNC(=O)CSc1nc(N)c(NC(=O)c2ccccc2F)c(=O)[nH]1	CHO-K1 Ca antag 24
COc1ccc(CN(C)C(=O)C(Cc2ccccc2)NC(=O)c2ccccc2)cc1F (stereo not drawn)	M1 antag 42.3
Cc1ccc(/C=C/c2nc3ccccc3c(=O)n2CCc2ccccc2)cc1	CHO-K1 Ca antag 25.9
CCC1=NN(C(=O)COc2ccccc2)C(O)(c2ccc(Br)cc2)C1 (stereo not drawn)	CHO-K1 Ca ag 22
Cc1nc2nc(SCC(=O)NCCN3CCOCC3)nn2c(C)c1Cc1ccccc1	none
CCOc1ccc2c(c1)sc(N)[n+]2Cc1cc(C)cc2cccnc12	M1 antag 70
CCOC(=O)C1CCCN(Cc2nc3ccc([N+](=O)[O-])cc3c(=O)n2-c2ccc(OC)cc2OC)C1 (stereo not drawn)	M1 antag 50.7, CHRM1 agonist 54.1
COc1ccc(C(=O)OCC(=O)Nc2cccc(C(C)=O)c2)c(OC)c1OC	CHO-K1 Ca ag 16
CCOC(=O)c1c(C)oc2c1c(CN1CCN(C(=O)OCC)CC1)c(O)c1ccccc12	CHRM1 agonist 17
N#C/C(=C/c1ccc(-c2ccc(S(N)(=O)=O)cc2)o1)C(=O)Nc1ccccc1	CHO-K1 Ca antag 28
COc1cc(C(=O)NCC(=O)N/N=C(/C)c2ccc3c(c2)CCCC3)cc(OC)c1OC	CHO-K1 Ca antag 26.5
Cc1nnsc1C(=O)NC(C)c1ccccc1 (stereo not drawn)	CHO-K1 Ca ag 21.0
COc1ccc(-c2cc(NC(C)=O)c3ncc(-c4ccccc4)n3c2)cc1OC	CHO-K1 Ca antag 29
COc1cc2[nH]c3c(=O)n(N)c(=O)[nH]c3c2cc1OC	M1 antag 41
Cc1onc(-c2ccccc2)c1C(=O)OCC(=O)NC(=O)c1ccccc1	none
CCOC(=O)CN(Cc1sccc1C)C(=O)Nc1ccc(OC)cc1OC	CHO-K1 Ca antag 25
CC(=O)Nc1ccc(SCCC2CCCCN2C)cc1 (stereo not drawn)	M1 antag 25
CN(Cc1nc(-c2ccc(Cl)cc2)no1)C(=O)CCN1C(=O)[C@H]2CC=CC[C@H]2C1=O	none
COc1ccc(-c2nc(CSCC(=O)NC3CCCC3)c(C)o2)cc1OC	none
CCOc1cc(CN2CCCC(C(=O)c3cccc(C(F)(F)F)c3)C2)ccc1O (stereo not drawn)	M1 antag 32.2
COc1ccc(N2C(=O)[C@@H]3[C@H](C2=O)[C@H]2c4ccccc4C=CN2[C@@H]3C(=O)Nc2ccccc2)cc1	CHRM1 agonist 50.4
Cc1cc(C(=O)Nc2cccc3c2O[C@H](CN(C)CC2CC2)[C@@H](C)CN([C@H](C)CO)C3=O)n(C)n1	CHO-K1 Ca PAM 56.1
NNc1nc2ccccc2c(=O)n1Cc1ccccc1	none
CS(=O)(=O)Nc1ccc2c(c1)[C@@H]1C[C@@H](CC(=O)NCc3cccnc3)O[C@H](CO)[C@@H]1O2	none
COc1ccc(C(=O)C2CCCN(C(=O)CCc3ccccn3)C2)c(C)c1 (stereo not drawn)	none
Cc1noc(/C=C/c2ccco2)c1S(=O)(=O)N1CCC(C(=O)N2c3ccccc3CC2C)CC1 (stereo not drawn)	CHO-K1 Ca antag 26
COc1cccc(CNC(=O)CCCn2nc(C)c3c(C)n(-c4ccc(C)cc4)nc3c2=O)c1OC	none
CC(=O)c1ccc(-n2c(=O)[nH]c(=O)c3c(N)c(C(=O)c4ccc(Cl)cc4)sc32)cc1	none
O=C(/C=C/c1ccc(Cl)c([N+](=O)[O-])c1)Nc1ccc(NC(=O)c2ccco2)cc1	none
CCCCCCCCCCOC(=O)Cn1c(COc2ccccc2C)[n+](C)c2ccccc21	M1 antag 86
